# Results taken from PubChem BioAssay (Tox21).
# Inconclusive results are not listed. Where a call stands in place of a potency, no number is given. Active and inactive are the calls of the source. Calls follow the shape of the dose curve; as a rule, active = well fitted cell-killing curve with a large enough effect in the repeat runs; inconclusive = weak or mixed curves, or effect the other way; inactive = flat fitted curve, though single readings scatter.
# Assay: qHTS assay to identify small molecule agonists of the TGF-beta/Smad signaling pathway - cell viability counter screen (AID 1346829); also: nearly all actives have a fitted effect of over 45% in size
# Conditions: SBE-bla HEK293T viability, CellTiter-Glo luminescence, 5 h; series mostly up to 76.8 µM
# From the text: National Center for Advancing Translational Sciences [NCATS]
# NIH Chemical Genomics Center [NCGC]
# U.S. Environmental Protection Agency [EPA]
# National Institutes of Environmental Health Sciences [NIEHS]
# National Toxicology Program [NTP]
# U.S. Food and Drug Administration [FDA]
# Transforming growth factor beta (TGF-beta) superfamily consists of a large number of structurally related dimeric proteins that act as hormones or local mediators in regulating a wide range of biological functions. This superfamily includes TGF-betas themselves, the bone morphogenetic proteins (BMPs) and the activins. These ligands induce oligomerization of serine/threonine receptor kinases and phosphorylate the cytoplasmic signaling molecules of Smad protein family. CellSensor SBE-bla HEK 293T cell line (Life Technologies, Carlsbad, CA), responsive to TGF-beta was used to screen Tox21 10K compound library for identification of agonists/antagonists of the Smad signaling pathway. This cell line contains a beta-lactamase reporter gene under control of the Smad binding element (SBE) stably integrated into HEK 293T cells. Also cytotoxicity of the compounds was tested in parallel by measuring the cell viability using CellTiter-Glo assay system in the same wells.
# Tox21 Assay Protocol Summary:
# SBE-bla HEK 293T cells were dispensed at 4,000/well in 6 uL of assay medium into black wall/clear-bottom 1536-well plates using a Multidrop Combi (ThermoFisher Scientific, Waltham, MA) dispenser. After the assay plates were incubated at 37 C and 5% CO2 for an overnight, 23 nL of compounds dissolved in DMSO, positive controls or DMSO only was transferred to the assay plate by a Pintool station (Kalypsys, San Diego, CA). The assay plates were incubated at 37 C and 5% CO2 for 5 hr. One uL of LiveBLAzer B/G FRET substrate (Life Technologies) was added using a Flying Reagent Dispenser (FRD, Aurora Discovery, San Diego, CA) and the plates were incubated at room temperature for 2 hr. Fluorescence intensity (405 nm excitation, 460 nm and 530 nm emissions) was measured using an Envision plate reader (PerkinElmer, Shelton, CT). For cytotoxicity read, 4 uL of CellTiter-Glo reagent (Promega Corporation, Madison, WI) was added to each well of the assay plates using FRD. After 30min incubation at room temperature, the luminescence intensity was measured using ViewLux plate reader (PerkinElmer).
# Potency is read from the fitted curve at half-maximal effect.
row,Compound,Potency
1,N#CCCN(CCO)CCO,inactive
2,COc1cc(Nc2c(C#N)cnc3cc(OCCCN4CCN(C)CC4)c(OC)cc23)c(Cl)cc1Cl,inactive
3,CN1CCCN=C1COC(=O)C(O)(c1ccccc1)C1CCCCC1 (stereo not given),inactive
4,CN1C(=O)OC(C)(C)C1=O,inactive
5,CCn1cc(C(=O)O)c(=O)c2cc(F)c(N3CCNCC3)cc21,inactive
6,CCOc1ccc(Cc2nccc3cc(OCC)c(OCC)cc23)cc1OCC,inactive
7,CC(=O)Nc1ccc(C)cc1C,inactive
8,C=C1C[C@@]23CC[C@H]4[C@@](C)(CCC[C@@]4(C)C(=O)O[C@@H]4O[C@H](CO)[C@@H](O)[C@H](O)[C@H]4O)[C@@H]2CC[C@]1(O[C@@H]1O[C@H](CO)[C@@H](O)[C@H](O[C@@H]2O[C@H](CO)[C@@H](O)[C@H](O)[C@H]2O)[C@H]1O[C@@H]1O[C@H](CO)[C@@H](O)[C@H](O)[C@H]1O)C3,inactive
9,O=C(Cn1ccnc1[N+](=O)[O-])NCCO,inactive
10,O=C1c2ccccc2C(=O)N1CCc1noc(-c2ccc(CN3CCCCCC3)s2)n1,inactive
11,COC(=O)C1=C(C)NC(C)=C(C(=O)O[C@@H]2CCCN(Cc3ccccc3)C2)[C@@H]1c1cccc([N+](=O)[O-])c1,inactive
12,Cc1cc(O)ccc1O,inactive
13,O=C(O)C[C@H](NC(=O)OCc1ccccc1)C(=O)O,inactive
14,CCCCN(CCN(CCCC)C(=O)N1CCOCC1)C(=O)N1CCOCC1,inactive
15,CCOC(=O)OC(C)OC(=O)[C@@H]1N2C(=O)[C@@H](NC(=O)[C@H](N)c3ccccc3)[C@H]2SC1(C)C (stereo not given in full),inactive
16,CC(C)=CCC/C(C)=C/CC/C(C)=C/C(=O)OCC(=O)[C@@]1(O)CC[C@H]2[C@@H]3CCC4=CC(=O)C=C[C@]4(C)[C@H]3[C@@H](O)C[C@@]21C,inactive
17,O=C1C(=O)c2ccccc2C(O)=C1C1CCC(c2ccc(Cl)cc2)CC1 (stereo not given),inactive
18,O=C(OC(=O)c1ccccc1)c1ccccc1,inactive
19,CC(C)(C)C(=O)C(=O)O,inactive
20,CN(C)CCC=C1c2ccccc2C=Cc2ccccc21,inactive

row,Compound,Potency
1,CCCCCCCC/C=C\CCCCCCCCO,inactive
2,O=C(O)c1ccc(OCCCOc2ccc(C(=O)O)cc2)cc1,inactive
3,CCc1ccccc1,inactive
4,Oc1cc2c(cc1O)[C@H]1c3ccc(O)c(O)c3OC[C@@]1(O)C2,inactive
5,O=C1Cc2cc(Cl)ccc2N1,inactive
6,O=C1CCCCCCCCCCOCCCCO1,inactive
7,O=C=Nc1cccc(C(F)(F)F)c1,inactive
8,O=c1cc(-c2ccccc2)oc2ccc3ccccc3c12,13.8 µM (active)
9,CC(C)=CCC/C(C)=C/CC/C(C)=C/CCC(=O)OC/C=C(\C)CCC=C(C)C,inactive
10,Cc1ccc(CO)cc1,inactive
11,CNC(=O)c1cnn(-c2nc(N)c3ncn([C@@H]4O[C@H](CO)[C@@H](O)[C@H]4O)c3n2)c1,inactive
12,CCCCCCCC/C=C\CCCCCCCCCCCC(=O)O,inactive
13,CN(C)CCN1C(=O)c2ccccc2N(C)c2ccccc21,inactive
14,O=C(/C=C/c1ccc(O)c(O)c1)O[C@@H]1C[C@@](OC(=O)/C=C/c2ccc(O)c(O)c2)(C(=O)O)C[C@@H](O)[C@@H]1O,inactive
15,CC(=O)[C@H]1[C@H](C#N)C[C@H]2[C@@H]3CC=C4C[C@@H](O)CC[C@]4(C)[C@H]3CC[C@@]21C,inactive
16,CC=C(Cl)Cl,inactive
17,OCCOCC#CCOCCO,inactive
18,CCCCOc1ccc(OCCCN2CCOCC2)cc1,inactive
19,Nc1nnc(-c2ccc([N+](=O)[O-])o2)o1,inactive
20,CCCCCCCCN,inactive
